# Reference: PubChem BioAssay AID1782 (National Center for Advancing Translational Sciences (NCATS), 2009)
# Records with an inconclusive call do not appear. Entries that show only a call come without a potency. Calls of active or inactive are those of the source. Calls come from the whole dose curve; as a rule, active = well fitted curve in the direction sought with a large enough effect; inconclusive = small, poorly fitted or top-dose-only effect, or another doubt; inactive = no such curve, though single readings can be large or run the other way.
# Target: Pyruvate kinase PKLR (Homo sapiens) (UniProt P30613)
# Sequence (P30613 whole entry, looked up): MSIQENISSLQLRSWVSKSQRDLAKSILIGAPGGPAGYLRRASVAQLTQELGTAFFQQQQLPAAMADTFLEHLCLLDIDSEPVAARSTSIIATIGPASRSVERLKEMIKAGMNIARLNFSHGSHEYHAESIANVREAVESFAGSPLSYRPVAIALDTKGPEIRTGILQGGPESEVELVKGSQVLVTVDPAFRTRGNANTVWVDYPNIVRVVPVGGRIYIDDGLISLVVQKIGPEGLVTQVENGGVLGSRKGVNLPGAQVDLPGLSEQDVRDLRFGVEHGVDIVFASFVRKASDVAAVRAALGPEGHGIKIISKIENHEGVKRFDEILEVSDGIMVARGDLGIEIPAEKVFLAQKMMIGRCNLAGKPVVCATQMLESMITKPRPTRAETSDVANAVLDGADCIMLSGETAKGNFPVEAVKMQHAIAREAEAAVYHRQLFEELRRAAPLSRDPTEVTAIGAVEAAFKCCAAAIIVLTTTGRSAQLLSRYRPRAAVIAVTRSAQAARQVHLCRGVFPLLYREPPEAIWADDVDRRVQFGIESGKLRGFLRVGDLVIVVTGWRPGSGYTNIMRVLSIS
# Assay: Confirmation Concentration-Response Assay for Activators of Human Reticulocyte Pyruvate Kinase
# Conditions: purified hPK-R, Kinase-Glo ATP luminescence, 1 h; series mostly up to 57.5 µM
# Text: Confirmatory assay NIH Chemical Genomics Center [NCGC] Wael M. Rabeh, Lyudmila Nedyalkova and Hee-Wan Park [Structural Genomics Consortium, 100 College St. Toronto, Ontario, Canada] NCGC Assay Overview: Human pyruvate kinase reticulocyte (hPK-R) enzyme was supplied as a highly purified (>95% pure) preparation from Structural Genomics Consortium in Toronto (Ontario, Canada) and assayed for its ability to generate ATP from ADP using phosphoenolpyruvate (PEP) as a substrate. ATP generation was detected in a coupled reaction by luciferase-mediated luminescence, an ATP-dependent process. Pyruvate kinase substrates, PEP and ADP, were present in the assay at Km and approximately 10-fold below Km respectively. The enzyme was assayed at an intermediate level of activity to screen for both inhibitors and activators.
# NCGC Assay Protocol Summary for R-isoform Three uL of substrate mix (at r.t.) in assay buffer (50 mM Imidazole pH7.2, 50 mM KCl, 7 mM MgCl2, 0.01% Tween 20, 0.05% BSA) was dispensed into white solid bottom 1,536 well microtiter plates so that the final concentrations of substrates in the assay were 0.1 mM ADP and 0.5 mM PEP. 23 nL of compound were delivered by a pin tool and 1 uL of enzyme mix (final concentration of 0.1 nM) in assay buffer (4 degree Celsius) was added. Plates were incubated at room temperature for 1 hour. Two uL of detection mix (Kinase-Glo, Promega; at 4 degree Celsius protected from light) was added and luminescence read by a ViewLux (Perkin Elmer) at 1 second exposure/plate. Data were normalized to the uninhibited (row 31). Additionally, a no enzyme and 5-fold enzyme control was dispensed in row 32, split equally between the two conditions.
row,SMILES,Potency
1,O=S(=O)(c1ccc(F)cc1)N1CCN(S(=O)(=O)c2ccc3c(c2)OCCO3)CC1,inactive
2,Cc1cc2c(s1)c1cnn(Cc3ccc(C)c(F)c3F)c(=O)c1n2C,inactive
3,Cc1cc2c(s1)c1cnn(Cc3ccccc3Cl)c(=O)c1n2C,inactive
4,Cc1ccc(Cn2ncc3c4sc(C)cc4n(C)c3c2=O)cc1,inactive
5,COc1ccc(S(=O)(=O)N2CCN(S(=O)(=O)c3c(F)cccc3F)CC2)cc1,inactive
6,N#Cc1ccc(S(=O)(=O)N2CCN(S(=O)(=O)c3ccc4c(c3)OCCO4)CC2)cc1,inactive
7,Cn1c2cc(B(O)O)sc2c2cnn(Cc3ccccc3F)c(=O)c21,inactive
8,Cn1c2cc(CO)sc2c2cnn(Cc3ccccc3F)c(=O)c21,inactive
9,CCc1cc2c(s1)c1cnn(Cc3ccccc3F)c(=O)c1n2C,inactive
10,CCCCCn1ncc2c3sc(C)cc3n(C)c2c1=O,inactive
11,O=S(=O)(c1ccc2c(c1)OCCO2)N1CCN(S(=O)(=O)c2ccc3c(c2)OCCO3)CC1,inactive
12,Cc1cc2c(s1)c1cnn(Cc3ccc(F)c(F)c3F)c(=O)c1n2C,inactive
13,Cc1cc2c(s1)c1cnn(Cc3ccccc3F)c(=O)c1n2C(C)C,inactive
14,O=S(=O)(c1ccc2c(c1)OCO2)N1CCN(S(=O)(=O)c2c(F)cccc2F)CC1,inactive
15,COC(=O)c1cc2c(s1)c1cnn(Cc3ccccc3F)c(=O)c1n2C,inactive
16,Cn1c2cc([N+](=O)[O-])sc2c2cnn(Cc3ccccc3F)c(=O)c21,inactive
17,O=S(=O)(c1ccc2c(c1)OCCCO2)N1CCN(S(=O)(=O)c2c(F)cccc2F)CC1,inactive
18,O=S(=O)(NCCCCCNS(=O)(=O)c1c(F)cccc1F)c1ccc2c(c1)OCCO2,inactive
19,Cc1cc2[nH]c3c(=O)n(Cc4ccccc4F)ncc3c2s1,inactive
20,O=S(=O)(c1ccc(Cl)cc1)N1CCN(S(=O)(=O)c2ccc3c(c2)OCCO3)CC1,inactive
21,Cc1cc2c(s1)c1cnn(Cc3ccc(C(F)(F)F)cc3F)c(=O)c1n2C,inactive
22,CSc1cc2c(s1)c1cnn(Cc3ccccc3F)c(=O)c1n2C,inactive
23,Cc1cc2c(s1)c1cnn(Cc3ccccc3)c(=O)c1n2C,inactive
